Reference: PubChem BioAssay (NCI)
This is part of a sample that, as a whole, favours compounds with a hit. Of some 83,000 tested, about 20% had one in any assay.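 The endpoint reported here, percent growth, reads 100 for growth as untreated, 0 for no net growth and -100 for all cells dead.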 A number with no mark means an inactive call. Active and inactive are the calls of the source. Rule for the calls: active = growth percent below 10; inactive = the rest.

These compounds were tested on CAKI-1 renal (assay: NCI-60 one-dose screen, 48 h (100 = growth as untreated, 0 = no growth, -100 = all killed)). Details: 10 µM unless noted.

Structure (SMILES) | growth
O=c1nc2sc3nc4ccccc4cc3cc-2s1 | 137%
O=c1c(-c2nc3ccccc3[nH]2)cc2ccccc2n1Cc1cn(Cc2ccc(N3CCOCC3)cc2)nn1 | 77.3%
COC(=O)/C(CCC=C(C)C)=C1\[C@@H](OC(C)=O)C[C@@]2(C)[C@H]1CC(=O)[C@H]1[C@@]3(C)CC[C@H](NCc4ccccc4)[C@@H](C)[C@@H]3CC[C@@]12C | 86.8%
S=C1CCCC(=S)N1 | 93%
CCCCC1COc2cccc3c2N1C=C/C3=C\C(=O)N(C)c1ccccc1 (stereo not drawn) | 72%
O=C(Nc1ccc(N2CCNCC2)cc1)c1[nH]ncc1Nc1cc(Oc2ccccc2)ncn1 | 18.4%
COc1cc(C2CC(c3ccc(Nc4nc(NCCO)nc(N5CCOCC5)n4)cc3)=NN2c2cc(Cl)cc(Cl)c2)cc(OC)c1OC (stereo not drawn) | 46.4%
Cc1ccc2sc3c(NCCCNCCO)nc4ccccc4c3c(=O)c2c1 | 56.7%
Nc1nc(N)c2c(n1)NC1(C=C(O)c3ccccc31)C1=C(N2)c2ccccc2C1=O (stereo not drawn) | 83.8%
O=C(c1nc2ccccc2[nH]1)C1[C@@H](c2cccc(O)c2)C2CC3CCCCC3N2[C@@]12C(=O)Nc1cc(Cl)ccc12 (stereo partly drawn) | 80%
Clc1ccc(COc2ccc(Nc3ncnc4onc(-c5ccccc5)c34)cc2)cc1 | 84.6%
CC1(O)COCCCCOc2c(CN)cccc2NC(=O)c2nc(cnc2N)-c2ccc(cc2)S(=O)(=O)C(C)(C)C1 (stereo not drawn) | 39.4%
O=c1c2cc(F)ccc2sc2c(NCCN3CCCC3)nc3ccccc3c12 | 62.8%
COc1ccc(-c2nocc2-c2cccs2)cc1 | 89.8%
Cn1c2c(c(=O)[nH]c1=O)NC1=C(C(=O)c3ccccc31)C1(C=C(O)c3ccccc31)N2 (stereo not drawn) | 86%
Cc1c(-c2noc(-c3ccc([N+](=O)[O-])cc3)n2)no[n+]1[O-] | 83.8%
O=C(Nc1ccc(N2CCNCC2)cc1)c1[nH]ncc1Nc1ncnc2sc3c(c12)CCC3 | -93.1% (active)
COC(=O)/C(CCC=C(C)C)=C1\[C@@H](OC(C)=O)C[C@@]2(C)[C@H]1CC(=O)N[C@H]1[C@@]3(C)CCNC(=O)[C@@H](C)[C@@H]3CC[C@@]12C | 95.5%
O=C(Nc1ncc(Cc2cccc(C(F)(F)F)c2)s1)C1COc2ccccc2O1 (stereo not drawn) | 84.2%
CCN1C(=O)N(CC)C2Nn3c(s/c(=C\c4ccccc4F)c3=O)=NC21 (stereo not drawn) | 48.1%

Structure (SMILES) | growth
O=C1/C(=C/c2cccc(O)c2)COc2ccc(O)cc21 | 95.3%
O=C(NCc1ccco1)C1CN(c2ccc(Cl)cc2)N(c2ccc(Cl)cc2)C1=O (stereo not drawn) | 41.1%
CC(=O)c1ccc(NC(=O)Nc2ccc(S(=O)(=O)Nc3ccc(Cl)nn3)cc2)cc1 | 93%
O=C(/C=C/c1ccc(Cl)cc1)c1ccc(Nc2nc(NCCO)nc(N3CCOCC3)n2)cc1 | 77.6%
CN(O)c1nc(N(C)O)nc(N2CCOCC2)n1 | -11.2% (active)
C1CCN(c2nc(N3CCCCC3)nc(N3CCOCC3)n2)CC1 | 85.6%
Cn1nc(C(F)(F)F)c(-c2ccc(Cl)c(C(F)(F)F)c2)c1-c1ccc(OCc2ccc(Cl)cc2)cc1O | 19.8%
CC/C=C\C[C@H](O)C/C=C1/C(=O)C=C[C@@H]1C/C=C\CCCC(=O)OCCS(=O)(=O)c1ccccc1 | 65.4%
O=C(/C=C/c1ccc(F)cc1)c1ccc(Nc2nc(NCCO)nc(Nc3ccc(Cl)cc3)n2)cc1 | 73.6%
COc1cc(C2C3=C(COC3=O)N(CCO)c3cc4c(cc32)OCCO4)cc(OC)c1O (stereo not drawn) | 39.8%
COc1cc2nc(NC3CCCC3)nc(NC3CCN(C(C)C)CC3)c2cc1OC | 98.2%
CCCCC1CCc2cccc3c(SCC(=O)N(C)c4ccc(Cl)cc4)cc[n+]1c23 (stereo not drawn) | 99.1%
CC(=O)c1ccc(Nc2nc(NCCO)nc(Nc3ccc(Cl)cc3)n2)cc1 | 92.1%
NC1C(N)C(N)C1N (stereo not drawn) | 101%
Cc1ccc2cccc(Oc3ccc(Nc4ncnc5onc(-c6ccccc6)c45)cc3)c2n1 | 89.2%
COc1cc(C=C2C(=O)N(C)C(=O)N(C)C2=O)cc(CN2CCCCC2)c1O | 92.4%
COc1cc2nc(-c3cnc(N(C)C)nc3)nc(NC3CCN(Cc4ccccc4)CC3)c2cc1OC | -90.9% (active)
COc1ccc(CCN2C(=O)CCSC2=S)cc1OC | 95.2%
NCCCNc1nc2ccccc2c2c(=O)c3cc(F)ccc3sc12 | 33.8%

The compounds below were run on A498 renal in the same assay as above. Details: 10 µM unless noted.

Structure (SMILES) | growth
O=c1nc2sc3nc4ccccc4cc3cc-2s1 | 94.6%
O=c1c(-c2nc3ccccc3[nH]2)cc2ccccc2n1Cc1cn(Cc2ccc(N3CCOCC3)cc2)nn1 | 92.4%
COC(=O)/C(CCC=C(C)C)=C1\[C@@H](OC(C)=O)C[C@@]2(C)[C@H]1CC(=O)[C@H]1[C@@]3(C)CC[C@H](NCc4ccccc4)[C@@H](C)[C@@H]3CC[C@@]12C | 91.9%
S=C1CCCC(=S)N1 | 91.3%
CCCCC1COc2cccc3c2N1C=C/C3=C\C(=O)N(C)c1ccccc1 (stereo not drawn) | 86.1%
O=C(Nc1ccc(N2CCNCC2)cc1)c1[nH]ncc1Nc1cc(Oc2ccccc2)ncn1 | 40.6%
COc1cc(C2CC(c3ccc(Nc4nc(NCCO)nc(N5CCOCC5)n4)cc3)=NN2c2cc(Cl)cc(Cl)c2)cc(OC)c1OC (stereo not drawn) | 52%
Cc1ccc2sc3c(NCCCNCCO)nc4ccccc4c3c(=O)c2c1 | 65.8%
Nc1nc(N)c2c(n1)NC1(C=C(O)c3ccccc31)C1=C(N2)c2ccccc2C1=O (stereo not drawn) | 109%
O=C(c1nc2ccccc2[nH]1)C1[C@@H](c2cccc(O)c2)C2CC3CCCCC3N2[C@@]12C(=O)Nc1cc(Cl)ccc12 (stereo partly drawn) | 52.7%
Clc1ccc(COc2ccc(Nc3ncnc4onc(-c5ccccc5)c34)cc2)cc1 | 69.2%
CC1(O)COCCCCOc2c(CN)cccc2NC(=O)c2nc(cnc2N)-c2ccc(cc2)S(=O)(=O)C(C)(C)C1 (stereo not drawn) | -34.4% (active)
O=c1c2cc(F)ccc2sc2c(NCCN3CCCC3)nc3ccccc3c12 | 26%
COc1ccc(-c2nocc2-c2cccs2)cc1 | 107%
Cn1c2c(c(=O)[nH]c1=O)NC1=C(C(=O)c3ccccc31)C1(C=C(O)c3ccccc31)N2 (stereo not drawn) | 143%
Cc1c(-c2noc(-c3ccc([N+](=O)[O-])cc3)n2)no[n+]1[O-] | 117%
O=C(Nc1ccc(N2CCNCC2)cc1)c1[nH]ncc1Nc1ncnc2sc3c(c12)CCC3 | 16.9%
COC(=O)/C(CCC=C(C)C)=C1\[C@@H](OC(C)=O)C[C@@]2(C)[C@H]1CC(=O)N[C@H]1[C@@]3(C)CCNC(=O)[C@@H](C)[C@@H]3CC[C@@]12C | 109%
O=C(Nc1ncc(Cc2cccc(C(F)(F)F)c2)s1)C1COc2ccccc2O1 (stereo not drawn) | 106%
CCN1C(=O)N(CC)C2Nn3c(s/c(=C\c4ccccc4F)c3=O)=NC21 (stereo not drawn) | 43.3%

Structure (SMILES) | growth
O=C1/C(=C/c2cccc(O)c2)COc2ccc(O)cc21 | 117%
O=C(NCc1ccco1)C1CN(c2ccc(Cl)cc2)N(c2ccc(Cl)cc2)C1=O (stereo not drawn) | 38.2%
CC(=O)c1ccc(NC(=O)Nc2ccc(S(=O)(=O)Nc3ccc(Cl)nn3)cc2)cc1 | 84%
O=C(/C=C/c1ccc(Cl)cc1)c1ccc(Nc2nc(NCCO)nc(N3CCOCC3)n2)cc1 | 92.6%
CN(O)c1nc(N(C)O)nc(N2CCOCC2)n1 | 89.6%
C1CCN(c2nc(N3CCCCC3)nc(N3CCOCC3)n2)CC1 | 109%
Cn1nc(C(F)(F)F)c(-c2ccc(Cl)c(C(F)(F)F)c2)c1-c1ccc(OCc2ccc(Cl)cc2)cc1O | 5.29% (active)
CC/C=C\C[C@H](O)C/C=C1/C(=O)C=C[C@@H]1C/C=C\CCCC(=O)OCCS(=O)(=O)c1ccccc1 | 115%
O=C(/C=C/c1ccc(F)cc1)c1ccc(Nc2nc(NCCO)nc(Nc3ccc(Cl)cc3)n2)cc1 | 70.4%
COc1cc(C2C3=C(COC3=O)N(CCO)c3cc4c(cc32)OCCO4)cc(OC)c1O (stereo not drawn) | 25.5%
COc1cc2nc(NC3CCCC3)nc(NC3CCN(C(C)C)CC3)c2cc1OC | 97.4%
CCCCC1CCc2cccc3c(SCC(=O)N(C)c4ccc(Cl)cc4)cc[n+]1c23 (stereo not drawn) | 114%
CC(=O)c1ccc(Nc2nc(NCCO)nc(Nc3ccc(Cl)cc3)n2)cc1 | 72.9%
NC1C(N)C(N)C1N (stereo not drawn) | 116%
Cc1ccc2cccc(Oc3ccc(Nc4ncnc5onc(-c6ccccc6)c45)cc3)c2n1 | 13%
COc1cc(C=C2C(=O)N(C)C(=O)N(C)C2=O)cc(CN2CCCCC2)c1O | 98.7%
COc1cc2nc(-c3cnc(N(C)C)nc3)nc(NC3CCN(Cc4ccccc4)CC3)c2cc1OC | 43.2%
COc1ccc(CCN2C(=O)CCSC2=S)cc1OC | 99.3%
NCCCNc1nc2ccccc2c2c(=O)c3cc(F)ccc3sc12 | 20.5%
